# Several values for one entry are separate records, joined by “and”; a condition that tells them apart may be missing. Equal entries are not always repeated. Hit rate of the full screen: of about 5,500 compounds, about 2,000 (36%) were called active. Not shown: some 18% with an inconclusive outcome. Some of the results follow. Unmarked numbers belong to inactive results. No stated cut-off is given here; in the data, active means normalized growth mostly below about 0.91 (no sharp cut-off); inconclusive means no clear call, values can overlap the other calls; inactive means mostly above about 0.92.
# Assay: chemical genetic growth profiling, strain panel (AID 1159580);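 further: tested at 20 µM; growth read once vehicle control cultures reached saturation at 30 °C; 1 = growth at the plate median or of vehicle wells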
# Settings: S. cerevisiae deletion strains, growth OD
compound,measurement,setting,value
CN(C)CCOC(=O)COc1ccc(Cl)cc1,normalized growth,"locus YAL013W, strain DEP1, stronger effect = lower value",1.02
same,normalized growth,"locus YAL021C, strain ccr4, stronger effect = lower value",0.955
same,normalized growth,"locus YAL026C, strain drs2, stronger effect = lower value",0.968
same,normalized growth,"locus YAL030W, strain snc1, stronger effect = lower value",0.973
same,normalized growth,"locus YAL040C, strain CLN3, stronger effect = lower value",1.06
same,normalized growth,"locus YBL061C, strain skt5, stronger effect = lower value",0.966
same,normalized growth,"locus YBR009C, strain hhf1, stronger effect = lower value",0.984
same,normalized growth,"locus YBR021W, strain FUR4, stronger effect = lower value",0.95
same,normalized growth,"locus YBR023C, strain chs3, stronger effect = lower value",0.965
same,normalized growth,"locus YBR171W, strain sec66, stronger effect = lower value",0.969
same,normalized growth,"locus YBR229C, strain ROT2, stronger effect = lower value",1.01
same,normalized growth,"locus YBR231C, strain swc5, stronger effect = lower value",0.96
same,normalized growth,"locus YBR279W, strain paf1, stronger effect = lower value",0.987
same,normalized growth,"locus YCL011C, strain gbp2, stronger effect = lower value",0.957
same,normalized growth,"locus YCL016C, strain dcc1, stronger effect = lower value",0.969
same,normalized growth,"locus YCL029C, strain bik1, stronger effect = lower value",1.04
same,normalized growth,"locus YCL061C, strain MRC1, stronger effect = lower value",0.969
same,normalized growth,"locus YCL069W, strain vba3, stronger effect = lower value",0.974
same,normalized growth,"locus YCR088W, strain abp1, stronger effect = lower value",0.956
same,normalized growth,"locus YDL005C, strain med2, stronger effect = lower value",0.972
same,normalized growth,"locus YDL035C, strain GPR1, stronger effect = lower value",1.05
same,normalized growth,"locus YDL040C, strain nat1, stronger effect = lower value",0.973
same,normalized growth,"locus YDL074C, strain BRE1, stronger effect = lower value",1.05
same,normalized growth,"locus YDL101C, strain DUN1, stronger effect = lower value",1.02
same,normalized growth,"locus YDL134C, strain PPH21, stronger effect = lower value",1.01
same,normalized growth,"locus YDL185W, strain tfp1, stronger effect = lower value",1.03
same,normalized growth,"locus YDL192W, strain arf1, stronger effect = lower value",1.04
same,normalized growth,"locus YDR001C, strain nth1, stronger effect = lower value",0.965
same,normalized growth,"locus YDR069C, strain doa4, stronger effect = lower value",0.953
same,normalized growth,"locus YDR101C, strain arx1, stronger effect = lower value",1.03
same,normalized growth,"locus YDR137W, strain rgp1, stronger effect = lower value",1.21 [resistant] (active)
same,normalized growth,"locus YDR150W, strain NUM1, stronger effect = lower value",1.03
same,normalized growth,"locus YDR159W, strain sac3, stronger effect = lower value",0.944
same,normalized growth,"locus YDR162C, strain NBP2, stronger effect = lower value",1.03
same,normalized growth,"locus YDR195W, strain ref2",1.02
same,normalized growth,"locus YDR297W, strain sur2, stronger effect = lower value",0.963
same,normalized growth,"locus YDR318W, strain mcm21, stronger effect = lower value",1.06
same,normalized growth,"locus YDR334W, strain swr1, stronger effect = lower value",0.933
same,normalized growth,"locus YDR335W, strain msn5, stronger effect = lower value",0.969
same,normalized growth,"locus YDR388W, stronger effect = lower value",1.03
same,normalized growth,"locus YDR392W, strain spt3, stronger effect = lower value",0.974
same,normalized growth,"locus YDR502C, strain sam2, stronger effect = lower value",1.09 [resistant] (active)
same,normalized growth,"locus YEL003W, strain gim4, stronger effect = lower value",0.957
same,normalized growth,"locus YEL037C, strain rad23, stronger effect = lower value",0.969
same,normalized growth,"locus YEL061C, strain CIN8 (second series), stronger effect = lower value",0.972
same,normalized growth,"locus YEL061C, strain CIN8, stronger effect = lower value",1.02
same,normalized growth,"locus YER002W, strain NOP16, stronger effect = lower value",0.971
same,normalized growth,"locus YER015W, strain faa2, stronger effect = lower value",0.972
same,normalized growth,"locus YER016W, strain bim1, stronger effect = lower value",0.968
same,normalized growth,"locus YER110C, stronger effect = lower value",1.05
same,normalized growth,"locus YER111C, strain swi4, stronger effect = lower value",0.98
same,normalized growth,"locus YER155C, strain BEM2 (second series), stronger effect = lower value",0.962
same,normalized growth,"locus YER155C, strain BEM2, stronger effect = lower value",1.01
same,normalized growth,"locus YER167W, strain BCK2, stronger effect = lower value",1.01
same,normalized growth,"locus YFR010W, strain ubp6, stronger effect = lower value",0.965
same,normalized growth,"locus YGL078C, strain dbp3, stronger effect = lower value",1.04
same,normalized growth,"locus YGL086W, strain mad1, stronger effect = lower value",1.06
same,normalized growth,"locus YGL167C, strain pmr1, stronger effect = lower value",0.968
same,normalized growth,"locus YGL173C, strain kem1, stronger effect = lower value",0.975
same,normalized growth,"locus YGL227W, strain vid30, stronger effect = lower value",0.965
same,normalized growth,"locus YGL240W, strain doc1, stronger effect = lower value",0.967
same,normalized growth,"locus YGL248W, strain PDE1, stronger effect = lower value",1.01
same,normalized growth,"locus YGL253W, strain hxk2, stronger effect = lower value",0.968
same,normalized growth,"locus YGR078C, strain PAC10, stronger effect = lower value",1.05
same,normalized growth,"locus YGR135W, strain pre9, stronger effect = lower value",1.03
same,normalized growth,"locus YGR229C, strain SMI1, stronger effect = lower value",1.06
same,normalized growth,"locus YGR252W, strain gcn5, stronger effect = lower value",1.01
same,normalized growth,"locus YHR013C, strain ard1, stronger effect = lower value",0.983
same,normalized growth,"locus YHR027C, strain rpn1, stronger effect = lower value",0.96
same,normalized growth,"locus YHR030C, strain SLT2, stronger effect = lower value",1.02 and 1.08
same,normalized growth,"locus YHR079C, strain IRE1 (second series), stronger effect = lower value",1.03
same,normalized growth,"locus YHR079C, strain IRE1, stronger effect = lower value",1.11
same,normalized growth,"locus YHR094C, strain hxt1, stronger effect = lower value",1.02
same,normalized growth,"locus YHR129C, strain ARP1, stronger effect = lower value",1.02
same,normalized growth,"locus YHR142W, strain chs7, stronger effect = lower value",0.962
same,normalized growth,"locus YHR200W, strain rpn10, stronger effect = lower value",1.06
same,normalized growth,"locus YIL066C, strain RNR3, stronger effect = lower value",1.04
same,normalized growth,"locus YIL073C, strain SPO22, stronger effect = lower value",1.08
same,normalized growth,"locus YIL125W, strain kgd1, stronger effect = lower value",1.01
same,normalized growth,"locus YIR030C, strain dcg1, stronger effect = lower value",1.03
same,normalized growth,"locus YJL092W, strain hpr5, stronger effect = lower value",0.943
same,normalized growth,"locus YJL095W, strain BCK1 (second series), stronger effect = lower value",0.965
same,normalized growth,"locus YJL095W, strain BCK1, stronger effect = lower value",1.05 and 1.09
same,normalized growth,"locus YJL115W, strain asf1, stronger effect = lower value",0.947
same,normalized growth,"locus YJL129C, strain trk1, stronger effect = lower value",1
same,normalized growth,"locus YJL134W, strain LCB3, stronger effect = lower value",1.01
same,normalized growth,"locus YJL154C, strain vps35, stronger effect = lower value",0.971
same,normalized growth,"locus YJL164C, strain tpk1, stronger effect = lower value",0.97
same,normalized growth,"locus YJL166W, strain qcr8, stronger effect = lower value",0.981
same,normalized growth,"locus YJL168C, strain set2, stronger effect = lower value",1.02
same,normalized growth,"locus YJL187C, strain SWE1 (second series), stronger effect = lower value",1.04
same,normalized growth,"locus YJL187C, strain SWE1, stronger effect = lower value",0.981
same,normalized growth,"locus YJR043C, strain POL32, stronger effect = lower value",1.09
same,normalized growth,"locus YJR066W, strain TOR1, stronger effect = lower value",0.974
same,normalized growth,"locus YJR075W, strain HOC1, stronger effect = lower value",0.98

# — PubChem BioAssay AID1159580 (chemical genetic matrix, 2015)
